The text below walks through data of ChEMBL document CHEMBL2218924, “A broad activity screen in support of a chemogenomic map for kinase signalling research and drug discovery” (Biochem J, 2013).

In assay [1] the target is T1, Muscle, skeletal receptor tyrosine-protein kinase (Homo sapiens) (UniProt O15146).
T1 sequence (whole entry): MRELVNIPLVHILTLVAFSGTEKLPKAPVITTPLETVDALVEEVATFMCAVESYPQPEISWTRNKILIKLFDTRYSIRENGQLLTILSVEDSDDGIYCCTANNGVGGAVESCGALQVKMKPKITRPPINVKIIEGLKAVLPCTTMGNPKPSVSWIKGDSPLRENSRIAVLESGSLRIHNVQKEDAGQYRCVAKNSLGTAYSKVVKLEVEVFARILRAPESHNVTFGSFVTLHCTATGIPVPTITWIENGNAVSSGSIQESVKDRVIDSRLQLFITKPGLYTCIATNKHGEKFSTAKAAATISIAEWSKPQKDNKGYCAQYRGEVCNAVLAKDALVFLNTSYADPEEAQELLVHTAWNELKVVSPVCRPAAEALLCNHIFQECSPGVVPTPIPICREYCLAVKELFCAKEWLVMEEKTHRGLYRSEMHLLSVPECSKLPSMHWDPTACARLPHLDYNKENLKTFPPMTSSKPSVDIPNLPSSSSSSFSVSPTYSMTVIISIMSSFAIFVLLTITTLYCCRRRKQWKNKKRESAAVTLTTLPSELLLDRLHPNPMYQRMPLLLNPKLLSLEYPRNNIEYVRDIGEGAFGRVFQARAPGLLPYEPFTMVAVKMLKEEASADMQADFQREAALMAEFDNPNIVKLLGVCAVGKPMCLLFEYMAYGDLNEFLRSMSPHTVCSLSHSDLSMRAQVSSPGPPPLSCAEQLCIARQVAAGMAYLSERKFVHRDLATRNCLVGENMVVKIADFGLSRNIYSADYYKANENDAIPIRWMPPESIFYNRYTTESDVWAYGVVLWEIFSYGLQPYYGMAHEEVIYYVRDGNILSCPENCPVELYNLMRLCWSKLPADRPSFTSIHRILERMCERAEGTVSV
Particulars: at 10 µM.

Assay [2] concerns the target T2, Serine/threonine-protein kinase Nek11 (Homo sapiens) (UniProt Q8NG66).
T2 sequence (whole entry): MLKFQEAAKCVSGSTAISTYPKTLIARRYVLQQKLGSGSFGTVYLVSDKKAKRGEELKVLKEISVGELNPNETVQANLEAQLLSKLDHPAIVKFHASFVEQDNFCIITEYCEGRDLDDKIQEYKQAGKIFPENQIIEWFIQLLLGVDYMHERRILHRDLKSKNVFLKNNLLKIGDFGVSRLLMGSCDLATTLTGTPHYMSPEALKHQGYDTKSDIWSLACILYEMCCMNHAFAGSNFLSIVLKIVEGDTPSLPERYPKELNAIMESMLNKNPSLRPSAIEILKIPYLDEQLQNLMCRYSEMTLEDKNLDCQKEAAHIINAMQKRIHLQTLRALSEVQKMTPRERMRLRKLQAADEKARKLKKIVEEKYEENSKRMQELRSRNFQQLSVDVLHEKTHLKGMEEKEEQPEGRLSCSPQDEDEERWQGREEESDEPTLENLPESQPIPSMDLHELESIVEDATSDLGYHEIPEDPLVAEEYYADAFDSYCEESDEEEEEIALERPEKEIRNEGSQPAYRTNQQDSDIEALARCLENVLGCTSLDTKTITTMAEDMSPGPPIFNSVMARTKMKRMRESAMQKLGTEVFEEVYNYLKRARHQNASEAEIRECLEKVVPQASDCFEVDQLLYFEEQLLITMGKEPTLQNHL
To be noted: at 1 µM.

Assay [3] deals with T3, Serine/threonine-protein kinase Nek2 (Homo sapiens) (UniProt P51955).
T3 sequence (whole entry): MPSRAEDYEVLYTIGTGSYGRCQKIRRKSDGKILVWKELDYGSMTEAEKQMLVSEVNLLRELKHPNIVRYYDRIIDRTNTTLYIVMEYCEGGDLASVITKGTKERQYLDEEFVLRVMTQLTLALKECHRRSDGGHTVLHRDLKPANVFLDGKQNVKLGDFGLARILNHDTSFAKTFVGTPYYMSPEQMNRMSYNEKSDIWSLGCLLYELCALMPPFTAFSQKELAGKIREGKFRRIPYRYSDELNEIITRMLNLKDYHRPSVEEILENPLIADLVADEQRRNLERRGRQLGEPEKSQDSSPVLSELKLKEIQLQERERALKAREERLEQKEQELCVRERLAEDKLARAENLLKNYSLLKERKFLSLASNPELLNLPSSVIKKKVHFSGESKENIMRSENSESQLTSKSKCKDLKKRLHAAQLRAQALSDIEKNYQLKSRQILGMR
To be noted: at 1 µM.

In assay [4] the target is T3, Serine/threonine-protein kinase Nek2 (Homo sapiens). To be noted: at 10 µM.
Assay [5] deals with T1, Muscle, skeletal receptor tyrosine-protein kinase (Homo sapiens). To be noted: at 1 µM.
The target of assay [6] is T2, Serine/threonine-protein kinase Nek11 (Homo sapiens). Particulars: at 10 µM.
In assay [7] the target is T4, Serine/threonine-protein kinase Nek3 (Homo sapiens) (UniProt P51956).
T4 sequence (whole entry): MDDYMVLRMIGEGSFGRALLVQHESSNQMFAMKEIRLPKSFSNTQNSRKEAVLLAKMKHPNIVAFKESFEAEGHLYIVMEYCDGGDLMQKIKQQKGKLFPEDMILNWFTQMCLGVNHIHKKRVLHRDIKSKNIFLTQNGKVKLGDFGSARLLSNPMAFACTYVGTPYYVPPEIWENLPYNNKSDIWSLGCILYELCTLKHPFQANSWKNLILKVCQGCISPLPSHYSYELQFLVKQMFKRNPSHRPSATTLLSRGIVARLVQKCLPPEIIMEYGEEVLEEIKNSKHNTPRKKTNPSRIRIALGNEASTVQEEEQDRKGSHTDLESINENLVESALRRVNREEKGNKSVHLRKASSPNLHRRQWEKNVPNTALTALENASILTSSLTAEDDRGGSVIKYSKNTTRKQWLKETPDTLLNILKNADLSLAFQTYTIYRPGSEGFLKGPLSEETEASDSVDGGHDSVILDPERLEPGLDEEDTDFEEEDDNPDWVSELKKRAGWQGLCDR
Particulars: at 1 µM.

Assay [8] deals with T4, Serine/threonine-protein kinase Nek3 (Homo sapiens). Particulars: at 10 µM.
For assay [9], the target named is Serine/threonine-protein kinase tousled-like 2 (Homo sapiens) (UniProt Q86UE8). Particulars: at 1 µM.
Chain of Serine/threonine-protein kinase tousled-like 2 (Homo sapiens) (Q86UE8 whole entry, looked up): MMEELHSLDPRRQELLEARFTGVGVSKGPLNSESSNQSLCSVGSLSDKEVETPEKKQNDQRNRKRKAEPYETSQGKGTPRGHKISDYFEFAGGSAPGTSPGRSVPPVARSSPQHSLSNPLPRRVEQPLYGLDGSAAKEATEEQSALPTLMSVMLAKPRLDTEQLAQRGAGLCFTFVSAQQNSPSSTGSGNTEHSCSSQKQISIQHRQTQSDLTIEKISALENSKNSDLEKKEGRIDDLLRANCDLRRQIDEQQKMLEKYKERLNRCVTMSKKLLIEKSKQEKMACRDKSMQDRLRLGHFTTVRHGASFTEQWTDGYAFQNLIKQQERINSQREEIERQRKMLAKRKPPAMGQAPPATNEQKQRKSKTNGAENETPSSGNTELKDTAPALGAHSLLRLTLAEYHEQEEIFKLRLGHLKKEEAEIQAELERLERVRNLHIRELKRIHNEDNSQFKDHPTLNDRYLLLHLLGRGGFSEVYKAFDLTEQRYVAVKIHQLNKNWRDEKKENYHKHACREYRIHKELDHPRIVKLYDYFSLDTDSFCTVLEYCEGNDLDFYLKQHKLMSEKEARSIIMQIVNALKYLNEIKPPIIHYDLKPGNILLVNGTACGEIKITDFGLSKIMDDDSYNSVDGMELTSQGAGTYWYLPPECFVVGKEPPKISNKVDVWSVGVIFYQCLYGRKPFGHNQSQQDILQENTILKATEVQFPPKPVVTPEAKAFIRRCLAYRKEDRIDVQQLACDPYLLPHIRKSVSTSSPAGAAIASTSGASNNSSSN
Assay [10] shares this target. To be noted: at 10 µM.

As for `O=C(c1ccccc1)c1ccc(N2CCOCC2)cc1O`, the residual activity in assay [1] stood at 86%; in [2], 89%; in assay [3], 90%.
For `O=S(=O)(c1cccc2cnccc12)N1CCCNCC1`, in [4], the residual activity is 100%.
Consider `CCCCc1c(-c2ccc(O)cc2)[nH]c2nccnc12`, for which the residual activity was determined as 81% in assay [5]; 62% in assay [1]; 80% in [2]; 88% in [6]; 88% in assay [7]; 79% in assay [8]. For the same compound, the residual activity came to 91% in [9] and 80% in [10].
In the case of `CC(C)(C)c1nc2c3ccc(F)cc3c3c(=O)[nH]ccc3c2[nH]1`, the residual activity in assay [2] is 98%; in [6], 55%; in assay [4], 102%.
As for `COc1ccc(COc2ccc(Cc3cnc(N)nc3N)cc2OC)cc1`, the results for the residual activity in assay [2] and in assay [6] were 110% and 115%, respectively.
As for `COc1cc2ncnc(Nc3cccc(Cl)c3)c2cc1OC`, the residual activity in assay [5] came out at 121%; in [1] it was 101%; in [4], 111%; in assay [7], 111%; in assay [9], 119%; in assay [10] it was 101%.
Turning to `O=C1Cc2c([nH]c3ccc(Br)cc23)-c2ccccc2N1`, the residual activity turned out to be 42% in [5]; 3% in [1]; 95% in [3]; 80% in assay [4]; 81% in assay [7]; 72% in assay [8]. The residual activity in [9] amounted to 89%; in assay [10], 78%.
`Nc1ncnc2c1cnn2-c1ccccc1`: the residual activity turned out to be 88% in assay [1]; 79% in assay [2]; 88% in [6]; 83% in [3]; 99% in assay [4]; 91% in assay [8].
Consider `Oc1cccc(-c2nc(N3CCOCC3)c3oc4ncccc4c3n2)c1`, for which the residual activity was 98% in assay [2]; 98% in [6]; 117% in [7]; 69% in [8]; 95% in [10].
Turning to `Nc1nc(Nc2ccc(S(N)(=O)=O)cc2)nn1C(=O)c1c(F)cccc1F`, the residual activity came to 20% in [1]; 56% in [2]; 96% in assay [3]; 70% in assay [4]; 71% in [8]; 68% in assay [9]. Moreover, the residual activity in assay [10] came to 17%.
Turning to `CN([C@@H](Cc1ccc(OS(=O)(=O)c2cccc3cnccc23)cc1)C(=O)N1CCN(c2ccccc2)CC1)S(=O)(=O)c1cccc2cnccc12`, the residual activity in [5] came to 115%; in [7], 99%; in assay [8], 99%.
`Fc1ccc(-c2nc3n(c2-c2ccncc2)CCS3)cc1`: the residual activity is 77% in assay [2] and 83% in [6].
On to `O=C1NC(=O)C(c2c[nH]c3ccccc23)=C1c1c[nH]c2ccccc12`, for which the residual activity in [1] came out at 60%; in assay [2], 63%; in assay [6] it was 59%; in [9], 51%; in [10], 9%.
Consider `CCOC(=O)c1c(C)[nH]c(/C=C2\C(=O)Nc3ccccc32)c1C`, for which the values for the residual activity in [2], in [6] and in assay [10] were 97%, 98% and 98%, respectively.
With `O=C1NC(=O)C(c2cn(CCCn3ccnc3)c3ccccc23)=C1Nc1ccccc1`, the residual activity is 77% in assay [5]; 65% in assay [1]; 59% in [2]; 44% in assay [6]; 110% in assay [7]; 104% in assay [8]. The results for the residual activity in assay [9] and in assay [10] were 44% and 7%, respectively.
On to `N#C/C(=C1/Nc2ccccc2S1)c1ccnc(NCCc2cccnc2)n1`, for which the figures for the residual activity in assay [2], in assay [6] and in [4] were 45%, 6% and 82%, respectively.
Regarding `CC(C)N(CCC(=O)c1ccc2ccccc2c1)Cc1ccccc1`, the residual activity came to 87% in assay [5]; 79% in assay [1]; 81% in [3]; 88% in [4]; 86% in assay [9]; 80% in [10].
For the compound `COc1ccc(CNC(=O)Nc2ncc([N+](=O)[O-])s2)cc1`, the residual activity in assay [5] amounted to 68%; in [1], 67%; in assay [2] it was 51%; in assay [6], 66%; in assay [10], 74%.
On to `Nc1ncnc2c1c(-c1ccc(Oc3ccccc3)cc1)cn2C1CCCC1`, for which the residual activity in assay [5] turned out to be 83%; in assay [1], 37%; in [2], 102%; in [3] it was 77%; in assay [4], 69%; in [7] it was 105%. Also, the residual activity turned out to be 55% in assay [8], 92% in assay [9] and 82% in assay [10].
As for `N#C/C(=C\c1ccc(O)c(O)c1)C(=O)NCc1ccccc1`, the values for the residual activity in assay [2], in assay [6] and in assay [10] were 103%, 103% and 85%, respectively.
Regarding `COc1cc2c(cc1OC)-c1n[nH]c(Nc3cccc(F)c3)c1C2`, the residual activity in assay [3] came out at 82%; in assay [4], 80%; in assay [7], 114%; in assay [8] it was 100%.

The term residual activity denotes the signal under treatment as a percentage of the control signal.
